Data on 7 compounds can be found in PubChem BioAssay (Tox21).

Unmarked numbers belong to inactive results. Inconclusive results are not listed. The source made the active and inactive calls. Unless noted, calls follow the shape of the dose curve; as a rule, active = well fitted curve in the direction sought with a large enough effect in the repeat runs; inconclusive = weak or mixed curves; inactive = no such curve, though single readings can be large; an effect the other way counts as inactive or inconclusive.

A short description of test [1]: qHTS assay to identify small molecule agonists of the hypoxia (HIF-1) signaling pathway - cell viability counter screen (AID 1224844; calls by dose curve; also: nearly all actives have a fitted effect of over 50% in size). In outline: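 Cytotoxicity was measured in parallel with the HRE-driven beta-lactamase readout: after 17 hrs of compound exposure at 37C, HRE-bla ME-180 cells received CellTiter-Glo and luminescence was recorded 30 min later.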
(Quantitative high-throughput screening tests each substance at several concentrations.)

A short description of test [2]: qHTS assay to identify small molecule agonists of the hypoxia (HIF-1) signaling pathway (AID 1224846; active = well fitted activation curve with a large enough effect in the signal ratio in the repeat runs, not every such curve was filed as active; the % refers to the signal ratio). Summed up:
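Compounds from the Tox21 10K library, dissolved in DMSO, are tested for induction of a hypoxia response element–controlled beta-lactamase reporter in ME-180 cells. Exposure lasts 17 hrs at 37C after a 5 hr settling period, followed by CCF4-AM FRET substrate.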

A short description of test [3]: qHTS assay to identify small molecule agonists of H2AX - cell viability counter screen (AID 1224847; calls by dose curve;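 also: wild-type CHO-K1 cells; top concentration of the series differs between compounds; nearly all actives have a fitted effect of over 30% in size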). In outline:
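After overnight plating of 1000 CHO-K1 cells per well, a 15-concentration compound series was applied for 3 hr at 37C. Luminescence from CellTiter-Glo, read following 30 min at room temperature, reflected cell viability.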

A short description of test [4]: qHTS RealTime-Glo MT Cell Viability Assay in HepG2 cells - 24 hour (AID 1224867). Also: nearly all actives have a fitted effect of over 50% in size. Summed up: (§1)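 Cell number in HepG2 cultures estimated from NanoLuc luminescence generated by metabolic reduction of a prosubstrate by living cells. The homogeneous, nonlytic format allowed repeated reads at 0, 8, 16, 24, 32 and 40 h of compound exposure.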
A short description of test [5]: qHTS RealTime-Glo MT Cell Viability Assay in HEK293 cells - 32 hour (AID 1224868). Also: top concentration of the series differs between compounds; nearly all actives have a fitted effect of over 50% in size. In outline: (§2)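 Homogeneous bioluminescent viability format in HEK293 cells (600 cells/well). Following 5 h at 37 C/5% CO2, 23 nL compound was pintooled; the signal was measured repeatedly during 40 h incubation.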
A short description of test [6]: A CellTox Green Cytotoxicity Assay to monitor cytotoxicity in HEK293 cells - 0 hour (AID 1224869). Also: nearly all actives have a fitted effect of over 50% in size. Summed up:
(§3)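 Cells (HEK293, 600/well) and dye reagent are dispensed together. After 5 h at 37 C, 23 nL compound is pinned in. Plates stay at 37 C for 40 h with fluorescence read at 0h, 8h, 16h, 24h, 32h and 40h.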

Test [7] in a line: qHTS RealTime-Glo MT Cell Viability Assay in HepG2 cells - 40 hour (AID 1224870). Also: nearly all actives have a fitted effect of over 50% in size. In outline:
(§4)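 HepG2 cells mixed with RealTime-Glo MT reagents (NanoLuc plus cell-permeant prosubstrate) were seeded at 600 cells/well, incubated 5 h at 37 C/5% CO2, then pinned with compounds in DMSO; nonlytic luminescence tracked viability during 40 h treatment.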

Test [8] can be described thus: A CellTox Green Cytotoxicity Assay to monitor cytotoxicity in HEK293 cells - 40 hour (AID 1224871). Also: nearly all actives have a fitted effect of over 45% in size. Also: potency is read from the fitted curve at half-maximal effect. In outline:
as §3

Test [9] can be described thus: qHTS RealTime-Glo MT Cell Viability Assay in HEK293 cells - 16 hour (AID 1224872). Summed up: as §2
Test [10] is described as follows: qHTS RealTime-Glo MT Cell Viability Assay in HepG2 cells - 8 hour (AID 1224873). Also: nearly all actives have a fitted effect of over 55% in size. In outline:
as §4

Test [11] can be described thus: qHTS RealTime-Glo MT Cell Viability Assay in HEK293 cells - 40 hour (AID 1224874). Also: nearly all actives have a fitted effect of over 50% in size. The note with it: RealTime-Glo luminescence; max response: hits give low values. Summed up:
(§5)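 Real-time viability in HEK293: signal arises when living cells convert a prosubstrate for NanoLuc in the medium, so luminescence tracks viable cell number. Compound (23 nL, DMSO) added 5 h post-seeding; kinetic reads at 0–40 h, 37 C.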

A short description of test [12]: A CellTox Green Cytotoxicity Assay to monitor cytotoxicity in HepG2 cells - 16 hour (AID 1224876). Also: nearly all actives have a fitted effect of over 45% in size. Summed up:
(§6)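 Cells and non-lytic dye reagent are dispensed together (600 HepG2 cells/well) and incubated 5 h before DMSO compound transfer. Kinetic fluorescence is then recorded in the same wells during 40 h at 37 C.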

Test [13] is described as follows: qHTS RealTime-Glo MT Cell Viability Assay in HepG2 cells - 32 hour (AID 1224877). Also: nearly all actives have a fitted effect of over 55% in size. Summed up:
as §1

Test [14] is described as follows: A CellTox Green Cytotoxicity Assay to monitor cytotoxicity in HepG2 cells - 24 hour (AID 1224878). Also: nearly all actives have a fitted effect of over 45% in size. In outline:
as §6

Test [15] is described as follows: A CellTox Green Cytotoxicity Assay to monitor cytotoxicity in HepG2 cells - 40 hour (AID 1224879). Also: nearly all actives have a fitted effect of over 40% in size. Summed up: as §6
The nature of test [16]: qHTS RealTime-Glo MT Cell Viability Assay in HEK293 cells - 0 hour (AID 1224880). Also: top concentration of the series differs between compounds; nearly all actives have a fitted effect of over 45% in size. In outline:
as §5

Test [17] is described as follows: qHTS assay to identify small molecule agonists of the estrogen related receptor (ERR) signaling pathway from Tox21 library (AID 1224849; calls by dose curve; also: nearly all actives have a fitted effect of over 15% in size). The note with it: ERR reporter cell line, ONE-Glo luciferase, 18 h; at 92.4 µM (top of the series) unless noted. In outline: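 Cells carrying the ERR reporter were plated and allowed to settle for 6 h, exposed to library compounds for 18 h at 37 C, then lysed with ONE-Glo and luminescence measured.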

Test [18] in a line: A CellTox Green Cytotoxicity Assay to monitor cytotoxicity in HEK293 cells - 24 hour (AID 1224875). Also: nearly all actives have a fitted effect of over 45% in size. Also: potency is read from the fitted curve at half-maximal effect. Summed up:
as §3

Test [19] in a line: qHTS assay to identify small molecule antagonists of the estrogen related receptor (ERR) signaling pathway from Tox21 library (AID 1224848). Also: nearly all actives have a fitted effect of over 50% in size. In outline: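 Tox21 10K compounds in DMSO tested for ERR pathway antagonism in NTP's ERR cell line; 18 h, 37 C exposure; ONE-Glo luminescence.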
% is scaled to controls: 0 for no effect and ±100 for the full control effect.

As to `CCCCCCCCCCCCCCCC(=O)OC/C=C(C)/C=C/C=C(C)/C=C/C1=C(C)CCCC1(C)C`, the Potency entry in test [1], in test [3], in test [4], in test [5], in test [6] and in test [7] was “inactive” throughout. The Potency entry in [8], in [9], in test [10], in test [12], in test [13] and in test [14] was “inactive” each time. Besides, the Potency entry in [15] and in [16] was “inactive” each time. For the same compound, the result in test [2] was inactive. Moreover, the max response in test [11] is -5.46%.
As to `Cc1ccc(C(=O)C(C)CN2CCCCC2)cc1` (configuration not stated), the Potency result in test [1], in test [3], in test [4], in test [5], in test [6] and in test [7] was “inactive” each time. The Potency entry in [8], in test [9], in test [10], in test [18], in test [12] and in test [13] was “inactive” in each case. In addition, the Potency result in [14], in [15] and in [16] was “inactive” in each case. Also, in test [2], the compound was called inactive. Besides, in test [17], the activity change, positive = activation is 4.97% [at 42.5 µM]. Further, the max response in [11] is 11.5%.
For the compound `CCOc1ccc(NC(=O)CC(C)=O)cc1`, the Potency entry in [1], in [3], in test [19], in test [4], in test [5] and in test [6] was “inactive” in each case. In addition, the Potency entry in test [8], in test [9], in test [10], in test [18], in [12] and in test [13] was “inactive” in each case. Besides, the Potency entry in [14], in [15] and in test [16] was “inactive” in each case. For the same compound, the result in [2] was inactive. The activity change, positive = activation in test [17] is -8.93%. In test [11], the max response is -6.1%.
As for `COc1cc(C(C)(C)C)c(O)c(C(C)(C)C)c1`, the Potency entry in test [1], in [19], in [4], in test [5], in test [6] and in [7] was “inactive” in each case. For the same compound, the Potency entry in test [9], in test [13] and in test [16] was “inactive” each time. Moreover, the outcome in test [2] was inactive. Moreover, the activity change, positive = activation in test [17] was -4.21%. The Potency in test [8] and in [18] was 43.6 µM (active) throughout. The max response in test [11] is 1.44%.
`Oc1ccc2c(c1)OCO2`: the Potency result in [1], in test [3], in [4], in [5], in [6] and in test [7] was “inactive” each time. Also, the Potency result in test [8], in test [9], in test [10], in test [18], in test [12] and in test [13] was “inactive” in each case. The Potency result in test [14], in test [15] and in [16] was “inactive” each time. Further, in test [2], the call was inactive. Also, the max response in [11] is -2.1%.
In the case of `CCCCCCCCN(C)C`, the Potency result in test [1], in [3], in test [19], in test [4], in [5] and in test [6] was “inactive” in each case. In addition, the Potency result in test [7], in test [8], in test [9], in test [10], in [12] and in test [13] was “inactive” in each case. The Potency entry in [14], in test [15] and in test [16] was “inactive” each time. For the same compound, the result in [2] was inactive. In addition, the activity change, positive = activation in test [17] is 2.41%. Besides, the max response in test [11] was 16%.
`CC(C)CC=O`: the Potency entry in test [1], in test [3], in test [4], in test [5], in [6] and in [7] was “inactive” throughout. The Potency entry in test [8], in test [9], in test [10], in test [18], in test [13] and in test [14] was “inactive” each time. Besides, the Potency result in test [15] and in [16] was “inactive” throughout. In addition, in [2], the outcome was inactive. Moreover, the max response in test [11] was 6.71%.
